Among the data in the antibiotic and cytotoxicity screens of Wong et al. (2023) are growth inhibition call values, retold here.

The structures appear in SMILES notation. Hit rate of the full screen: of about 39,000 compounds, about 500 (1.3%) were called active. The full list was thinned out, with actives kept by preference.

In the assay the test system is S. aureus RN4220. As to the kind of experiment: growth inhibition call (relative growth <= 0.2). Particulars: 50 µM.
Turning to `COc1ccc(S(=O)(=O)Nc2ccc3c(c2)[C@H]2C[C@@H](CC(=O)NCC4CC4)O[C@H](CO)[C@H]2O3)cc1`, the growth inhibition call is “inactive”. In the case of `NCc1cc2ccccc2s1`, the growth inhibition call is “inactive”.

Regarding `CCN1CCN(c2cc3c(cc2F)c(=O)c(C(=O)O)cn3C2CC2)CC1`, the growth inhibition call is “active”. The entry for `O=C(C[C@H]1CC[C@H]2[C@@H](COC[C@H](O)CN2C(=O)Nc2ccc(Cl)c(Cl)c2)O1)NCc1ccncc1` is “inactive”; for `O=C(CCCCCCC(=O)N/N=C/c1cc(I)cc(I)c1O)NO` it is “inactive”. For the compound `COc1ccc(CNC(=O)C[C@H]2CC[C@@H]3[C@@H](COc4ccc(NC(=O)C(C)C)cc4C(=O)N3C)O2)cc1`, the growth inhibition call was “inactive”.

As for `COc1cc(Cc2cc3c(c(CCc4ccccc4)n2)[Si](C(C)C)(C(C)C)O[C@H]3c2ccccc2)cc(OC)c1OC`, the growth inhibition call was “active”.

For the compound `C[C@]1(C(=O)NCC(F)(F)F)c2ccccc2C(=O)N(Cc2cc(C(F)(F)F)cc(C(F)(F)F)c2)[C@H]1c1ccc(CO)cc1`, the growth inhibition call was “inactive”.

On to `COc1cc(C(=O)N2CCN(CCN3C(=O)c4cccc5cccc(c45)C3=O)CC2)cc(OC)c1OC`, for which the growth inhibition call is “inactive”.

On to `C[C@@H]1CCCCO[C@H](CN(C)S(=O)(=O)c2ccccc2)[C@@H](C)CN([C@H](C)CO)C(=O)c2cc(NC(=O)Nc3ccc(F)cc3)ccc2O1`, for which the growth inhibition call was “inactive”. On to `Cc1noc(C)c1NC(=O)Nc1cccc2c1O[C@@H](CN(C)C(=O)Nc1ccc(C(F)(F)F)cc1)[C@H](C)CN([C@@H](C)CO)C2=O`, for which the growth inhibition call was “active”. In the case of `CCNC(=O)C[C@@H]1CC[C@H]2[C@@H](COC[C@H](O)CN2C(=O)Nc2c(C)noc2C)O1`, the growth inhibition call was “inactive”.

Regarding `C[C@@H]1CN([C@@H](C)CO)C(=O)c2cccc(NS(C)(=O)=O)c2O[C@H]1CN(C)C(=O)Nc1ccc(F)cc1`, the growth inhibition call was “inactive”.

On to `C[C@H](CO)N1C[C@H](C)[C@@H](CN(C)Cc2ccc(C(=O)Nc3ccccc3N)cc2)Oc2c(NC(=O)c3nc4ccccc4s3)cccc2C1=O`, for which the growth inhibition call was “inactive”.

As to `C[C@H]1CN([C@@H](C)CO)C(=O)c2cccc(NC(=O)Nc3ccccc3)c2O[C@@H]1CN(C)C(=O)Nc1ccc(C(F)(F)F)cc1`, the growth inhibition call was “inactive”. The entry for `Cc1noc(C)c1S(=O)(=O)N(C)C[C@H]1OCCCC[C@@H](C)Oc2ccc(NC(=O)Nc3ccc(F)cc3)cc2C(=O)N([C@@H](C)CO)C[C@@H]1C` is “inactive”; for `C[C@H](CO)N1C[C@H](C)[C@@H](CN(C)Cc2ccc(F)cc2)Oc2ncc(C#Cc3cccnc3)cc2C1=O` it is “inactive”; for `COCC#Cc1cnc2c(c1)C(=O)N([C@H](C)CO)C[C@H](C)[C@@H](CN(C)S(=O)(=O)c1cn(C)cn1)O2` it is “inactive”. With `Cc1ccc(C)c(OCCCC(C)(C)C(=O)O)c1` the entry was “inactive”.

In the case of `C=c1ccc(C)cc1=C1NN=C(NC(=O)c2ccc(S(=O)(=O)N(CCOC)CCOC)cc2)O1`, the growth inhibition call is “inactive”. The entry for `C[C@H](CO)N1C[C@H](C)[C@@H](CN(C)C(=O)Nc2cccc3ccccc23)Oc2ccc(NC(=O)Nc3cccc4ccccc34)cc2CC1=O` is “inactive”; for `Cc1nc2c(=O)n(C)c(=O)n(C)c2nc1Cl` it is “active”; for `C[C@@H]1CN([C@H](C)CO)C(=O)CCCn2cc(nn2)CO[C@H]1CN(C)S(C)(=O)=O` it is “inactive”.

`C[C@H]1CN([C@@H](C)CO)C(=O)Cc2cc(NC(=O)Nc3ccc(F)cc3)ccc2O[C@H]1CN(C)S(=O)(=O)c1cn(C)cn1`: the growth inhibition call was “inactive”. Turning to `CC1(C)SC2C(NC(=O)Cc3ccccc3)C(=O)N2C1C(=O)[O-].[K+]` (stereo not drawn), the growth inhibition call was “active”. With `CN[C@@H]1[C@@H](O)[C@@H](O[C@@H]2[C@@H](O)[C@H](O[C@H]3OC(CN)=CC[C@H]3N)[C@@H](N)C[C@H]2N)OC[C@]1(C)O` the entry was “inactive”; with `Cc1ccc(-n2cnc3cc(NCc4cccs4)ccc32)cc1`, “inactive”; with `CN1CCN(C(=O)C[C@@H]2CC[C@H]3[C@@H](COC[C@H](O)CN3C(=O)Nc3cc(Cl)cc(Cl)c3)O2)CC1`, “inactive”.

Regarding `C[C@H]1CN([C@@H](C)CO)S(=O)(=O)c2ccc(C#CCN(C)C)cc2O[C@H]1CN(C)Cc1cccnc1`, the growth inhibition call was “inactive”. `COCC(=O)N(C)C[C@@H]1Oc2cc(C#CCN(C)C)ccc2S(=O)(=O)N([C@H](C)CO)C[C@@H]1C`: the growth inhibition call is “inactive”. The entry for `C/C=C\C1=C(C(=O)O)N2C(=O)[C@H](NC(=O)[C@@H](N)c3ccc(O)cc3)[C@@H]2SC1` is “inactive”. The entry for `COc1ccc(S(=O)(=O)N(C)C[C@@H]2Oc3ccc(NC(=O)CCN4CCOCC4)cc3CC(=O)N([C@@H](C)CO)C[C@H]2C)cc1` is “inactive”. The entry for `Cc1nccn1-c1ccc(CN)cc1` is “inactive”. Take `NC[C@H]1O[C@H](O[C@H]2[C@H](O)[C@@H](O[C@H]3O[C@H](CO)[C@@H](O)[C@H](N)[C@H]3O)[C@H](N)C[C@@H]2N)[C@H](N)[C@@H](O)[C@@H]1O`: the growth inhibition call is “inactive”.

With `Cc1cc(-c2nnc(N)o2)nn1C`, the growth inhibition call is “inactive”.

Turning to `C[C@@H]1CCCCO[C@@H](CN(C)Cc2ccc(C(=O)O)cc2)[C@@H](C)CN([C@H](C)CO)C(=O)c2cc(NS(=O)(=O)c3ccc(Cl)cc3)ccc2O1`, the growth inhibition call was “inactive”. For the compound `O=C1OC2(c3ccccc31)c1cc(I)c(O)c(I)c1Oc1c2cc(I)c(O)c1I`, the growth inhibition call was “active”. Consider `O=C(C[C@@H]1CC[C@@H]2[C@H](COC[C@@H](O)CN2C(=O)c2ccncc2)O1)NCc1ccc(-c2ccccc2)cc1`, for which the growth inhibition call is “inactive”.
